Reference: PubChem BioAssay (NCATS)
Results filed as inconclusive are left out. Calls of active or inactive are those of the source. Unless noted, the call rests on the fitted dose curve; in most records, active means well fitted cell-killing curve with a large enough effect; inconclusive means small, poorly fitted or top-dose-only effect; inactive means flat fitted curve, though single readings scatter.

How the values were obtained:
[1] = Cell Viability - LYMP2-025 (AID 976);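 further: series mostly up to about 92 µM; plate controls were DMSO only for no effect and tetraoctylammonium bromide control for full effect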
Summary of the method: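 Acute cytotoxicity is scored as a concentration-dependent fall in intracellular ATP, measured by luciferase luminescence, in human lymphoblastoid LYMP2-025 cells exposed to compound for 24 hours at 37 C. AC50 values come from standard Hill fits.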

[2] = Cell Viability - LYMP2-002 (AID 977);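 further: series mostly up to about 92 µM; compound exposure lasted 24 h at 37 °C; plate controls were DMSO only for no effect and 92 µM tetraoctylammonium bromide for full effect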
Summary of the method: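 In this qHTS viability screen, 2500 human lymphoblastoid cells per well receive compound for 24 hr at 37 C, and luciferase-based ATP luminescence gives the viability signal. Tetraoctylammonium bromide serves as positive control.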

[3] = Cell Viability - LYMP2-006 (AID 978); further: series mostly up to about 92 µM; on the % scale 0 is the no-effect control and ±100 the full control effect; nearly all actives have a fitted effect of over 60% in size
Summary of the method: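 In this cytotoxicity screen, the human lymphoblastoid line grew in complete medium with test compounds for 24 hr at 37 C. Cellular ATP served as the viability signal.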

[4] = Cell Viability - LYMP2-007 (AID 979);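 further: cells exposed to compound for 24 h before reading; 0% = DMSO only and the negative end = 92 µM tetraoctylammonium bromide; nearly all actives have a fitted effect of over 60% in size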
Summary of the method: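 Cells are seeded at 2500 per well and rested 5 hr. Compounds are then added over a concentration series for 24 hr at 37 C. CellTiter-Glo is added for 30 min at room temperature before luminescence reading.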

[5] = Cell Viability - LYMP2-008 (AID 980); further: on the % scale 0 is the no-effect control and ±100 the full control effect; nearly all actives have a fitted effect of over 60% in size
Summary of the method: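 Cells seeded at 2500/well and rested 5 hr at 37 C; compounds added over a concentration range and incubated 24 hr at 37 C; CellTiter-Glo added, 30 min at room temperature; luminescence read and AC50 fitted with Hill model.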

[6] = Cell Viability - LYMP2-010 (AID 981); further: on the % scale 0 is the no-effect control and ±100 the full control effect; nearly all actives have a fitted effect of over 55% in size
Summary of the method: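 Steps: seed 2500 LYMP2-010 cells per well; incubate 5 hr at 37 C; add compound; incubate 24 hr at 37 C; add CellTiter-Glo, wait 30 min at room temperature; read luminescence. Concentration-response fitted to Hill equation for AC50.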

[7] = Cell Viability - LYMP2-012 (AID 982);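 further: cellular ATP by luciferase luminescence where a drop means cytotoxicity; cells exposed to compound for one day before reading; 0% = DMSO only and full loss = 92 µM tetraoctylammonium bromide; nearly all actives have a fitted effect of over 55% in size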
[8] = Cell Viability - LYMP2-014 (AID 983);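 further: series mostly up to about 92 µM; plate controls were DMSO only for no effect and 92 µM tetraoctylammonium bromide for full effect; nearly all actives have a fitted effect of over 50% in size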
Summary of the method: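 Cells are plated at 2500/well and left 5 hr at 37 C. Compounds are added across a concentration range and incubated 24 hr at 37 C in complete medium. CellTiter-Glo is added, and luminescence is read after 30 min at room temperature.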

[9] = Cell Viability - LYMP2-016 (AID 984); further: on the % scale 0 is the no-effect control and ±100 the full control effect; nearly all actives have a fitted effect of over 55% in size
Summary of the method: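 Concentration-dependent ATP depletion measured in LYMP2-016 lymphoblastoid cells, 24 h, 37 C; luciferase-based luminescent detection; Hill-equation AC50.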

[10] = Cell Viability - LYMP2-018 (AID 985);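 further: compound exposure lasted 24 hr at 37 °C; plate controls were DMSO only for no effect and tetraoctylammonium bromide at 92 µM for full effect; nearly all actives have a fitted effect of over 50% in size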
Summary of the method: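 Seed 2500 lymphoblastoid cells per well, incubate 5 hr at 37 C, add compound and incubate 24 hr at 37 C, add CellTiter-Glo, wait 30 min at room temperature, then read luminescence.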

[11] = Cell Viability - LYMP2-020 (AID 986);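 further: series mostly up to about 92 µM; plate controls were DMSO only for no effect and tetraoctylammonium bromide at 92 µM for full effect; nearly all actives have a fitted effect of over 55% in size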
Summary of the method: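 Seed 2500 cells per well and incubate 5 hr at 37 C. Add compounds at a concentration series and incubate 24 hr at 37 C. Add CellTiter-Glo, wait 30 min at RT, read luminescence, and fit a Hill curve for AC50.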

[12] = Cell Viability - LYMP2-022 (AID 987)
Summary of the method: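 Cells were seeded at 2500 per well, rested 5 hr at 37 C, and treated with titrated compounds for 24 hr at 37 C. Cellular ATP was then quantified by luciferase luminescence, and AC50 values were derived from Hill-modelled concentration-response curves.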

[13] = Cell Viability - LYMP2-024 (AID 988);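 further: plate controls were DMSO only for no effect and 92 µM tetraoctylammonium bromide for full effect; nearly all actives have a fitted effect of over 60% in size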
Summary of the method: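 qHTS cytotoxicity, human lymphoblastoid line, complete medium; 24 h cpd treatment, 37 C; CellTiter-Glo ATP luminescence readout; tetraoctylammonium bromide positive control; AC50 via Hill fit.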

[14] = Cell Viability - LYMP2-026 (AID 989); further: on the % scale 0 is the no-effect control and ±100 the full control effect; nearly all actives have a fitted effect of over 50% in size
Summary of the method: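 Cells are seeded at 2500 per well and held 5 hr at 37 C. Compounds are added in concentration series for 24 hr, then CellTiter-Glo reagent is applied and luminescence read.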

[15] = Cell Viability - LYMP1-002 - Assay at 24 hr (AID 993); further: on the % scale 0 is the no-effect control and ±100 the full control effect
Summary of the method: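 Acute toxicity is measured as concentration-dependent loss of cellular ATP in a human lymphoblastoid line (Coriell LYMP1-002) after 24 h treatment in complete medium. ATP is quantified by luciferase luminescence and AC50 derived by Hill modelling.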

[16] = Cell Viability - LYMP1-002 - Assay at 40 hr (AID 994)
Summary of the method: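 Cells are plated at 2500 per well and rested 5 hr at 37 C. Compounds are added and incubated 40 hr at 37 C. CellTiter-Glo reagent is added for 30 min at room temperature before luminescence is read.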

[17] = qHTS Assay for Identification of Small Molecule Inducers of Hypoxia Response (AID 2120; active means well fitted curve in the direction sought with a large enough effect in the signal ratio, with a control signal flat, not every such curve was filed as active; the % refers to the signal ratio; further: 0% is about no effect)
Summary of the method: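 Cell-based qHTS for reporter induction: hypoxia response element controlled beta-lactamase in ME-180 cells. Compounds incubated 17 h at 37 degrees C; activity from blue/green (460/530 nm) ratio, inducers ranked by AC50.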

[18] = target: Androgen receptor (Homo sapiens) (UniProt P10275); test: qHTS assay for small molecule agonists of androgen receptor signaling (AID 588515; active means well fitted curve in the direction sought with a large enough effect in the signal ratio, with a control signal flat; the % refers to the signal ratio; further: on the % scale 0 is the no-effect control and ±100 the full control effect); settings: AR-UAS-bla HEK293, beta-lactamase ratio, agonist 16 h; active compounds read high
Sequence of Androgen receptor (Homo sapiens) (P10275 whole entry, looked up): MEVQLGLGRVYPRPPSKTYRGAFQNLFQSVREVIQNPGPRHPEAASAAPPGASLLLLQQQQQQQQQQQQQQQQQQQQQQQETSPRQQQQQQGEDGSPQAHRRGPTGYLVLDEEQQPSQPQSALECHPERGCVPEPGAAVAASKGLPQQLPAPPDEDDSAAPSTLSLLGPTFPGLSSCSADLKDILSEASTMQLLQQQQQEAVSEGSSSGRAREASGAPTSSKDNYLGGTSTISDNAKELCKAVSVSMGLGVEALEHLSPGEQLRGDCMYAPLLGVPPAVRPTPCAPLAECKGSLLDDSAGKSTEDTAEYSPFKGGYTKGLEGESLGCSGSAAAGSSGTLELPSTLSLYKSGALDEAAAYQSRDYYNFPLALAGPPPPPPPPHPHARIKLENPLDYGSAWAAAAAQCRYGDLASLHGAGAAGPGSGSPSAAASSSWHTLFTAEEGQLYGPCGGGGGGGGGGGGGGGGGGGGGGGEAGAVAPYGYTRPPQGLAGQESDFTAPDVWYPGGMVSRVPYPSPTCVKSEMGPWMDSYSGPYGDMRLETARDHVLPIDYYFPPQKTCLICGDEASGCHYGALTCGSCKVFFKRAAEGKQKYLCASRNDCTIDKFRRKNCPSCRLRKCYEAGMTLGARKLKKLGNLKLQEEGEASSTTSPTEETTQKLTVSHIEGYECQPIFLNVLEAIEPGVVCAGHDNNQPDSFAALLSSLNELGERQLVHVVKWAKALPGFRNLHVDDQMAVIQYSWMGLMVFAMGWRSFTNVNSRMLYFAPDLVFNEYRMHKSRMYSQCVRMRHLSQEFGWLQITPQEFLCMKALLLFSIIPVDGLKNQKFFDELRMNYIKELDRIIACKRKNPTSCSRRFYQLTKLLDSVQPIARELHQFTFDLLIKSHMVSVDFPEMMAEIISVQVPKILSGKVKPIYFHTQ
Summary of the method: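 Stimulation of an AR-responsive β-lactamase reporter in GripTite HEK293 cells was measured after 16 h compound exposure at 37 °C, via CCF4 fluorescence after 2 h RT. EC50 from Hill fits, normalized to R1881 at 30 nM.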

O=C(O)c1ccccc1[N+](=O)[O-]
inactive: Potency [1] | Potency [2] | Potency [3] | Potency [4] | Potency [5] | Potency [6] | Potency [7] | Potency [8] | Potency [9] | Potency [10] | Potency [11] | Potency [12] | Potency [13] | outcome [14] | Potency [15] | Potency [16] | outcome [17]

COc1cccc(N)c1
inactive: Potency [1] | Potency [2] | Potency [3] | Potency [4] | Potency [5] | Potency [6] | Potency [7] | Potency [8] | Potency [9] | Potency [10] | Potency [11] | Potency [12] | Potency [13] | outcome [14] | Potency [15] | outcome [17]

CC(=O)c1ccccn1
inactive: Potency [1] | Potency [2] | Potency [3] | Potency [4] | Potency [5] | Potency [6] | Potency [7] | Potency [8] | Potency [9] | Potency [10] | Potency [11] | Potency [12] | Potency [13] | outcome [14] | Potency [15] | outcome [17]

Cc1ccc(C)c(O)c1
inactive: Potency [1] | Potency [2] | Potency [3] | Potency [4] | Potency [5] | Potency [6] | Potency [7] | Potency [8] | Potency [9] | Potency [10] | Potency [11] | Potency [12] | Potency [13] | outcome [14] | Potency [15] | Potency [16] | outcome [17]

O=[N+]([O-])c1ccc(Cl)cc1Cl
inactive: Potency [1] | Potency [2] | Potency [3] | Potency [4] | Potency [5] | Potency [6] | Potency [7] | Potency [8] | Potency [9] | Potency [10] | Potency [11] | Potency [12] | Potency [13] | outcome [14] | Potency [15] | Potency [16] | outcome [17]

CSCCC=O
inactive: Potency [1] | Potency [2] | Potency [3] | Potency [4] | Potency [5] | Potency [6] | Potency [7] | Potency [8] | Potency [9] | Potency [10] | Potency [11] | Potency [12] | Potency [13] | outcome [14] | Potency [15] | Potency [16] | outcome [17]

Nc1ccccc1S(=O)(=O)O
inactive: Potency [1] | Potency [2] | Potency [3] | Potency [4] | Potency [5] | Potency [6] | Potency [7] | Potency [8] | Potency [9] | Potency [10] | Potency [11] | Potency [12] | Potency [13] | outcome [14] | Potency [15] | Potency [16] | outcome [17]

COc1ccccc1[N+](=O)[O-]
inactive: Potency [1] | Potency [2] | Potency [3] | Potency [4] | Potency [5] | Potency [6] | Potency [7] | Potency [8] | Potency [9] | Potency [10] | Potency [11] | Potency [12] | Potency [13] | outcome [14] | Potency [15] | Potency [16] | outcome [17]

C1CCCC1
inactive: Potency [1] | Potency [2] | Potency [3] | Potency [4] | Potency [5] | Potency [6] | Potency [7] | Potency [8] | Potency [9] | Potency [10] | Potency [11] | Potency [12] | Potency [13] | outcome [14] | Potency [15] | Potency [16] | outcome [17]

CCCOCC(C)O (stereo not drawn)
inactive: Potency [2] | Potency [3] | Potency [4] | Potency [5] | Potency [6] | Potency [7] | Potency [8] | Potency [9] | Potency [10] | Potency [11] | Potency [12] | Potency [13] | outcome [14] | Potency [15] | Potency [16] | outcome [17] | activation [18] -4.67%

CC(C)(O)C(=O)O
inactive: Potency [1] | Potency [2] | Potency [3] | Potency [4] | Potency [5] | Potency [6] | Potency [7] | Potency [8] | Potency [9] | Potency [10] | Potency [11] | Potency [12] | Potency [13] | outcome [14] | Potency [15] | Potency [16] | outcome [17]

O=C(O)c1ccccc1Cl
inactive: Potency [1] | Potency [2] | Potency [3] | Potency [4] | Potency [5] | Potency [6] | Potency [7] | Potency [8] | Potency [9] | Potency [10] | Potency [11] | Potency [12] | Potency [13] | outcome [14] | Potency [15] | Potency [16] | outcome [17]

CCCCOCCOCCOCCCC
inactive: Potency [1] | Potency [2] | Potency [3] | Potency [4] | Potency [5] | Potency [6] | Potency [7] | Potency [8] | Potency [9] | Potency [10] | Potency [11] | Potency [12] | Potency [13] | outcome [14] | Potency [15] | Potency [16] | outcome [17]

CSc1ccc(C=O)cc1
inactive: Potency [1] | Potency [2] | Potency [3] | Potency [4] | Potency [5] | Potency [6] | Potency [7] | Potency [8] | Potency [9] | Potency [10] | Potency [11] | Potency [12] | Potency [13] | outcome [14] | Potency [15] | outcome [17]

O=C1OC(=O)c2c(Cl)c(Cl)c(Cl)c(Cl)c21
inactive: Potency [1] | Potency [2] | Potency [3] | Potency [4] | Potency [5] | Potency [6] | Potency [7] | Potency [8] | Potency [9] | Potency [10] | Potency [11] | Potency [12] | Potency [13] | outcome [14] | Potency [15] | Potency [16] | outcome [17]

CCC(C)O (stereo not drawn)
inactive: Potency [1] | Potency [2] | Potency [3] | Potency [4] | Potency [5] | Potency [6] | Potency [7] | Potency [8] | Potency [9] | Potency [10] | Potency [11] | Potency [12] | Potency [13] | outcome [14] | Potency [15] | Potency [16] | outcome [17]

C=CCn1c(=O)n(CC=C)c(=O)n(CC=C)c1=O
inactive: Potency [1] | Potency [2] | Potency [3] | Potency [4] | Potency [5] | Potency [6] | Potency [7] | Potency [8] | Potency [9] | Potency [10] | Potency [11] | Potency [12] | Potency [13] | outcome [14] | Potency [15] | Potency [16] | outcome [17]

CC(C)Cc1nccs1
inactive: Potency [1] | Potency [2] | Potency [3] | Potency [4] | Potency [5] | Potency [6] | Potency [7] | Potency [8] | Potency [9] | Potency [10] | Potency [11] | Potency [12] | Potency [13] | outcome [14] | Potency [15] | Potency [16] | outcome [17]
